This passage reports outcome and AC50 results from PubChem BioAssay (EPA / NIEHS).

SMILES strings stand for the structures. Activity calls are given as the source filed them. How the source made its calls: active means hit-call score of the fitted dose curve at least 0.9, where 1 is the maximum; inactive means score below 0.9.

The AC50 is the midpoint of the concentration-response curve, whichever way the signal moves.

Holding throughout (settings): mRNA level, 48 h; actives raise or lower the signal
Read-out in assay [1]: matrix metalloproteinase-10 (MMP10), MMP10 (gene 4319)
Put plainly: LTEA_HepaRG_MMP10: Life Technologies and Expression Analysis (LTEA) Assay for matrix metalloproteinase-10 (MMP10) using HepaRG (AID 2283517). In a few lines: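 In differentiated HepaRG cultures kept in 0.5% DMSO, test chemicals act for 48 h over an eight-point range with a top dose of 100 uM. Expression is then quantified by TaqMan RT-PCR against ACTB, GAPDH and POLR2A.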

Read-out in another assay: MYC, MYC (gene 4609)
Description: LTEA_HepaRG_MYC: Life Technologies and Expression Analysis (LTEA) Assay for MYC using HepaRG (AID 2283518). In a few lines: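 Expression changes were scored by TaqMan qRT-PCR with ACTB, GAPDH and POLR2A normalization. Cultures in serum-free induction medium received duplicate 8-point concentration series, highest 100 uM, for 48 h; DMSO (0.5%) served as baseline.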

Read-out in assay [2]: matrix metalloproteinase-3 (MMP3), MMP3 (gene 4314)
Put plainly: LTEA_HepaRG_MMP3: Life Technologies and Expression Analysis (LTEA) Assay for matrix metalloproteinase-3 (MMP3) using HepaRG (AID 2283519). The essentials:
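Human liver HepaRG cultures received chemicals (top concentration 100 uM, 0.5% DMSO) for 48 h in duplicate. MMP3 mRNA induction or loss was then assessed via TaqMan qRT-PCR with housekeeping-gene normalisation.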

Read-out in assay [3]: Paternally Expressed 10 (PEG10), PEG10 (gene 23089)
Description: LTEA_HepaRG_PEG10: Life Technologies and Expression Analysis (LTEA) Assay for Paternally Expressed 10 (PEG10) using HepaRG (AID 2283520).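 On AC50: differentiated HepaRG human liver cells in serum-free induction medium with 0.5% DMSO; PEG10 transcript by qRT-PCR normalised to ACTB GAPDH and POLR2A.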 In a few lines: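 qRT-PCR read-out: PEG10 mRNA normalised to three housekeeping genes, fitted bidirectionally against 0.5% DMSO vehicle. HepaRG cells received test chemicals for 48 h in serum-free induction medium, 8 points, top 100 uM, half-log steps.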

Read-out in assay [4]: Nuclear factor NF-kappa-B p105 subunit (Homo sapiens) (UniProt P19838)
Description: LTEA_HepaRG_NFKB1: Life Technologies and Expression Analysis (LTEA) Assay for Nuclear Factor Kappa B Subunit 1 (NFKB1) using HepaRG (AID 2283521).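 Further: differentiated human HepaRG liver cells in serum-free induction medium; TaqMan qRT-PCR transcript normalised to ACTB GAPDH and POLR2A housekeeping genes.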 The essentials: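 HepaRG, 48 h exposure; 8-pt half-log series from 100 uM in 0.5% DMSO; duplicates. Readout: NFKB1 mRNA by qRT-PCR (Fluidigm arrays), housekeeping-normalized. Gain/loss fit vs DMSO baseline.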

Read-out in assay [5]: Protein phosphatase 2A (PPP2R4), PTPA (gene 5524)
Put plainly: LTEA_HepaRG_PPP2R4: Life Technologies and Expression Analysis (LTEA) Assay for Protein phosphatase 2A (PPP2R4) using HepaRG (AID 2283522). The essentials:
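HepaRG, 48 h exposure, 8-pt half-log series from 100 uM, 0.5% DMSO vehicle, duplicates. Readout: PPP2R4 mRNA, Fluidigm qRT-PCR, housekeeping-normalized. Bidirectional curve fit vs DMSO baseline.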

Read-out in assay [6]: solute carrier (SLC22A1), SLC22A1 (gene 6580)
Description: LTEA_HepaRG_SLC22A1: Life Technologies and Expression Analysis (LTEA) Assay for solute carrier (SLC22A1) using HepaRG (AID 2283524). In a few lines: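 Transcript induction or suppression of SLC22A1 in human HepaRG cultures is scored after 48 h chemical treatment, with DMSO (0.5%) as baseline for bidirectional fitting. Concentrations span eight half-log points topping at 100 uM.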

Read-out in assay [7]: Pyruvate Dehydrogenase Kinase 4 (PDK4), PDK4 (gene 5166)
Description: LTEA_HepaRG_PDK4: Life Technologies and Expression Analysis (LTEA) Assay for Pyruvate Dehydrogenase Kinase 4 (PDK4) using HepaRG (AID 2283525). In a few lines: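 Eight-point, half-log concentration series (max 100 uM, 0.5% DMSO) applied to differentiated HepaRG cells for 48 h in duplicate. Endpoint: PDK4 mRNA induction or repression by qRT-PCR against DMSO baseline.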

Read-out in assay [8]: NAD(P)H dehydrogenase [quinone] 1 (NQO1), NQO1 (gene 1728)
Put plainly: LTEA_HepaRG_NQO1: Life Technologies and Expression Analysis (LTEA) Assay for NAD(P)H dehydrogenase [quinone] 1 (NQO1) using HepaRG (AID 2283526). The essentials:
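qRT-PCR read-out (Fluidigm TaqMan), normalized to three housekeeping genes, after 48 h chemical exposure of HepaRG cells. Concentrations: eight points, top 100 uM, half-log steps, 0.5% DMSO vehicle. Gain or loss of signal fitted relative to DMSO.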

Read-out in assay [9]: Nuclear factor erythroid 2-related factor 2 (Homo sapiens) (UniProt Q16236)
Put plainly: LTEA_HepaRG_NFE2L2: Life Technologies and Expression Analysis (LTEA) Assay for Nuclear factor erythroid 2-related factor 2 (NFE2L2) Transcription Factor using HepaRG (AID 2283527).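 Further: TaqMan qRT-PCR transcript level normalised to ACTB GAPDH and POLR2A housekeeping genes.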 The essentials: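 Human liver HepaRG line treated in duplicate for 48 h with an eight-point series topping at 100 uM. Gene expression of NFE2L2 by qRT-PCR, bidirectionally fitted against the vehicle control.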

Read-out in assay [10]: succinate dehydrogenase complex iron sulfur subunit B (SDHB), SDHB (gene 6390)
Description: LTEA_HepaRG_SDHB: Life Technologies and Expression Analysis (LTEA) Assay for succinate dehydrogenase complex iron sulfur subunit B (SDHB) using HepaRG (AID 2283528). The essentials:
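Readout is SDHB transcript level by qRT-PCR, normalised to three housekeeping genes and fitted bidirectionally against 0.5% DMSO vehicle. Human HepaRG cells were treated for 48 h at up to 100 uM.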

Read-out in assay [11]: Signal transducer and activator of transcription 3 (Homo sapiens) (UniProt P40763)
Put plainly: LTEA_HepaRG_STAT3: Life Technologies and Expression Analysis (LTEA) Assay for Signal transducer and activator of transcription (STAT3) using HepaRG (AID 2283529). The essentials:
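In this transcriptional endpoint, HepaRG cultures receive test chemicals at up to 100 uM for 48 h, tested in duplicate. STAT3 mRNA is normalized to ACTB, GAPDH and POLR2A.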

Read-out in assay [12]: solute carrier (SLCO1B1), SLCO1B1 (gene 10599)
Description: LTEA_HepaRG_SLCO1B1: Life Technologies and Expression Analysis (LTEA) Assay for solute carrier (SLCO1B1) using HepaRG (AID 2283530). The essentials: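 Human HepaRG cultures treated for 48 h with an eight-concentration half-log series topping at 100 uM; SLCO1B1 measured by qRT-PCR and fitted bidirectionally relative to DMSO.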

Read-out in assay [13]: sulfotransferase 2A1 (SULT2A1), SULT2A1 (gene 6822)
Description: LTEA_HepaRG_SULT2A1: Life Technologies and Expression Analysis (LTEA) Assay for sulfotransferase 2A1 (SULT2A1) using HepaRG (AID 2283531). In a few lines: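 Gene-expression endpoint in a human liver cell line: SULT2A1 mRNA change after 48 h chemical treatment, curves fitted in both directions relative to 0.5% DMSO vehicle. Concentrations spanned eight half-log steps from 100 uM.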

Read-out in assay [14]: Transforming Growth Factor (TGFA), TGFA (gene 7039)
Put plainly: LTEA_HepaRG_TGFA: Life Technologies and Expression Analysis (LTEA) Assay for Transforming Growth Factor (TGFA) using HepaRG (AID 2283532). The essentials: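 Gene expression of TGFA was quantified by qRT-PCR after human HepaRG cells were treated for 48 h with test chemicals (eight concentrations, highest 100 uM, 0.5% DMSO). Activity in either direction was fitted relative to DMSO.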

Read-out in assay [15]: Transforming Growth Factor (TGFB1), TGFB1 (gene 7040)
Put plainly: LTEA_HepaRG_TGFB1: Life Technologies and Expression Analysis (LTEA) Assay for Transforming Growth Factor (TGFB1) Transporter using HepaRG (AID 2283533). The essentials:
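Eight-point concentration-response (max 100 uM, half-log) in HepaRG under serum-free induction conditions, 48 h. TGFB1 mRNA by qRT-PCR, housekeeping-normalized.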

Read-out in a further assay: TIMP1, TIMP1 (gene 7076)
Put plainly: LTEA_HepaRG_TIMP1: Life Technologies and Expression Analysis (LTEA) Assay for TIMP1 using HepaRG (AID 2283534).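 Further: TaqMan qRT-PCR signal normalized to ACTB GAPDH and POLR2A housekeeping genes.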 The essentials:
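TIMP1 induction or repression in HepaRG cells after 48 h chemical exposure (eight concentrations, highest 100 uM), assessed by normalized qRT-PCR with bidirectional fitting to DMSO controls.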

Read-out in assay [16]: Tumor necrosis factor receptor 1 (TNFRSF1A), TNFRSF1A (gene 7132)
Put plainly: LTEA_HepaRG_TNFRSF1A: Life Technologies and Expression Analysis (LTEA) Assay for Tumor necrosis factor receptor 1 (TNFRSF1A) using HepaRG (AID 2283535). The essentials:
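Assay uses 48 h chemical treatment of differentiated HepaRG monolayers, tested in duplicate at eight concentrations from 100 uM downward in 0.5% DMSO. mRNA is normalized to ACTB, GAPDH and POLR2A, with induction or suppression fitted relative to vehicle.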

Read-out in assay [17]: Thyroid Hormone Responsive (THRSP), THRSP (gene 7069)
Description: LTEA_HepaRG_THRSP: Life Technologies and Expression Analysis (LTEA) Assay for Thyroid Hormone Responsive (THRSP) using HepaRG (AID 2283536). The essentials:
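Cell model: human HepaRG, approx. 100,000 cells/well, 0.5% DMSO vehicle. Exposure lasts 48 h; phenobarbital 1 mM serves as induction positive control. Gene expression is measured by qRT-PCR against three endogenous control genes.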

Nuclear factor erythroid 2-related factor 2 (Homo sapiens), sequence (Q16236 whole entry, looked up): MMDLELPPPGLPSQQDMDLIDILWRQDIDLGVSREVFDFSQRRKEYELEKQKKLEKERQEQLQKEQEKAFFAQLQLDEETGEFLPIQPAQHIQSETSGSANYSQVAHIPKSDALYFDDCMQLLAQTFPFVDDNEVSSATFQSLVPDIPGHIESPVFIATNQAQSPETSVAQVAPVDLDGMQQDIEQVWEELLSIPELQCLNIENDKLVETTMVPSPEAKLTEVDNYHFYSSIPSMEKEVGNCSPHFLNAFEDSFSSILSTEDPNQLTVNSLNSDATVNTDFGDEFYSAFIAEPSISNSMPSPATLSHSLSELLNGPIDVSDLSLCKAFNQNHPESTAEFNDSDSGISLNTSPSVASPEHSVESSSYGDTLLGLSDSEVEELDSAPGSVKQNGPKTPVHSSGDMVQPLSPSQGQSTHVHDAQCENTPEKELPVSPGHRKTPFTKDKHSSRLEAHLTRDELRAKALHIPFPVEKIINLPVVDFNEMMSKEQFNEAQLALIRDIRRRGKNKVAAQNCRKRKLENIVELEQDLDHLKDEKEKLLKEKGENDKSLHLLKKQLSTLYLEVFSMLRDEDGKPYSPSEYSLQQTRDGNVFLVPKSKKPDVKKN
Signal transducer and activator of transcription 3 (Homo sapiens), sequence (P40763 whole entry, looked up): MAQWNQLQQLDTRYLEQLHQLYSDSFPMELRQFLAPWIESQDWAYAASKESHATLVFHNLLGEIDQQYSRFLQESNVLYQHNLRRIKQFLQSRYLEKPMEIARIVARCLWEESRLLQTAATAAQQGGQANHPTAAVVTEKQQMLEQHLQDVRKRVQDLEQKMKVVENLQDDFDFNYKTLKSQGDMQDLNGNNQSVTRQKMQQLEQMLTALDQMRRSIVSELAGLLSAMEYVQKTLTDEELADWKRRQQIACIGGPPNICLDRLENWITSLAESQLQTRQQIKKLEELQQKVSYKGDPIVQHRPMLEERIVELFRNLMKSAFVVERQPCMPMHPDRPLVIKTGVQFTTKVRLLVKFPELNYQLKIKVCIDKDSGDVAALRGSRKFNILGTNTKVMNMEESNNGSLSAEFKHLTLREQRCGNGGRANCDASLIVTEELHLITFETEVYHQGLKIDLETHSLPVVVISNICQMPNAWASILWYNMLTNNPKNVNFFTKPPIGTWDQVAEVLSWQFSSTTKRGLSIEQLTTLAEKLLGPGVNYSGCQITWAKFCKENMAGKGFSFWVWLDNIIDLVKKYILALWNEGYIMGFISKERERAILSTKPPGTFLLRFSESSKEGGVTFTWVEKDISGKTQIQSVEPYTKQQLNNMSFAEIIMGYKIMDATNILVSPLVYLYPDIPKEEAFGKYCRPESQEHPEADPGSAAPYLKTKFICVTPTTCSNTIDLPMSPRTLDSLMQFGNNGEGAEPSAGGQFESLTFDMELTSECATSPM
Nuclear factor NF-kappa-B p105 subunit (Homo sapiens), sequence (P19838 whole entry, looked up): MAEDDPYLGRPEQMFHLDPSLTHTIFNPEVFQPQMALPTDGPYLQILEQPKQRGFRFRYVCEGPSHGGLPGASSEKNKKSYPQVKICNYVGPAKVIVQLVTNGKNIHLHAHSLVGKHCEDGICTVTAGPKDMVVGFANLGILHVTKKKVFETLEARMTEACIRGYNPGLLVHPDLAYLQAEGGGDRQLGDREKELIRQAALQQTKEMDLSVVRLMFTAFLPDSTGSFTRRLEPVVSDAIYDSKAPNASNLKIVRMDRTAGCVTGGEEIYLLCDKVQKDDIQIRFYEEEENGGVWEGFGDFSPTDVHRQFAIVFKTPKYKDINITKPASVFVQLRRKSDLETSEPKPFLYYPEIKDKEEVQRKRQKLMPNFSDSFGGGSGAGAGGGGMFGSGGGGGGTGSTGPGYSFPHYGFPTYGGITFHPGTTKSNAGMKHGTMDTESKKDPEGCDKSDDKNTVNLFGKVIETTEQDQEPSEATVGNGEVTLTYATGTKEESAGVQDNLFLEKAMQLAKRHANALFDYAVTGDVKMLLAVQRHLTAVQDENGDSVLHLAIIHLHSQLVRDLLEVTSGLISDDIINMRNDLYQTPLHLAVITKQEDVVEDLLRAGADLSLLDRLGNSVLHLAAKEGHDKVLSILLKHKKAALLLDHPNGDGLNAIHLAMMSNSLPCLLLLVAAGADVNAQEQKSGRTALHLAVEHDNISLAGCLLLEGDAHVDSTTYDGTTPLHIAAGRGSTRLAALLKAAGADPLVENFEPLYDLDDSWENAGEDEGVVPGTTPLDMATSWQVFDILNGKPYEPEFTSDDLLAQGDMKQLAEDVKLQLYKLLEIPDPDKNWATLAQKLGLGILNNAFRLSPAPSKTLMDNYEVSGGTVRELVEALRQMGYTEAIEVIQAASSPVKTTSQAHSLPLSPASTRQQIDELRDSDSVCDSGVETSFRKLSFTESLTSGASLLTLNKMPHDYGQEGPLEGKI

Consider `Cc1ccc(N(C)C)cc1`, for which the outcome is “inactive” in assay [1]; “inactive” with MYC, MYC (gene 4609); “inactive” in [2]; “inactive” in assay [3]; “inactive” in assay [4]; “inactive” in [5]. Besides, the result in assay [6], in assay [7], in [8], in assay [9], in assay [10] and in assay [11] was inactive. The outcome was “inactive” in assay [12]; “inactive” in assay [13]; “inactive” in [14]; “inactive” in assay [15]; “inactive” in the assay with TIMP1, TIMP1 (gene 7076); “inactive” in assay [16]. Further, the outcome in assay [17] was inactive.
Turning to `O=C(N[C@@H](Cc1ccccc1)[C@@H](O)C(=O)N1C[C@@H](O)[C@@H](O)C1)c1cc2cc(Cl)ccc2[nH]1`, the outcome was “inactive” in assay [1]; “inactive” with MYC, MYC (gene 4609); “inactive” in [2]; “inactive” in [4]; “inactive” in assay [5]; “inactive” in assay [6]. Further, the outcome in assay [7], in assay [8], in assay [9], in [10], in [11] and in assay [12] was inactive. For the same compound, the outcome in assay [13] was “inactive”; in assay [14], “inactive”; in the assay with TIMP1, TIMP1 (gene 7076), “inactive”; in [16] it was “inactive”. Moreover, the AC50 is 50 µM (active) in assay [3] and 88.6 µM (active) in [17].
Regarding `CNC(=O)[C@H]1O[C@@H](n2cnc3c(NCc4cc(Cl)ccc4OCc4cc(C)no4)ncnc32)[C@H](O)[C@@H]1N`, the outcome in [1] is “inactive”; with MYC, MYC (gene 4609), “inactive”; in assay [2] it was “inactive”; in assay [3] it was “inactive”; in assay [4] it was “inactive”; in assay [5], “inactive”. The result in assay [6], in [7], in assay [8], in assay [9], in assay [10] and in assay [11] was inactive. The outcome in [12] was “inactive”; in [13] it was “inactive”; in assay [14] it was “inactive”; in assay [15] it was “inactive”; in the assay with TIMP1, TIMP1 (gene 7076), “inactive”; in [16] it was “inactive”. Also, the result in assay [17] was inactive.
Consider `C1CCC(SSC2CCCCC2)CC1`, for which the outcome in [1] is “inactive”; with MYC, MYC (gene 4609), “inactive”; in [2], “inactive”; in assay [3], “inactive”; in assay [4] it was “inactive”; in assay [5], “inactive”. Moreover, the result in assay [6], in assay [7], in assay [8], in [9], in assay [10] and in [11] was inactive. The outcome is “inactive” in assay [12]; “inactive” in assay [13]; “inactive” in assay [14]; “inactive” in assay [15]; “inactive” with TIMP1, TIMP1 (gene 7076); “inactive” in assay [16]. The result in assay [17] was inactive.
